Active and inactive are the calls of the source.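 The calls were made as follows: active = relative FRET score above 0.01, or acceptor fluorescence over 30% below the sample-well median; inactive = the rest.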
Molecular target: Protein Rev (Human immunodeficiency virus type 1 group M subtype B (isolate WMJ22)) (UniProt P05866)
Assay: HIV-1 Rev-RRE binding inhibitors, retest, confirmation, biochemical, FRET, acceptor and relative FRET calls (AID 837);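 also: relative FRET combines rise in Cy5 acceptor with fall in fluorescein donor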
Details: Fl-Rev peptide / Cy5-RRE RNA FRET, 1536-well; at 8 µM

Protein Rev (Human immunodeficiency virus type 1 group M subtype B (isolate WMJ22)), sequence (P05866 whole entry, looked up): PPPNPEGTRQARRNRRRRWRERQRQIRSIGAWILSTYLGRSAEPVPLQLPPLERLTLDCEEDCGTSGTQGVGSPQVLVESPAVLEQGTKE

## COc1ccc(CCNC(C)CCc2ccc(OC)cc2)cc1 (stereo not given)
  outcome: active

## CC1CCC(NCCc2ccc3c(c2)OCO3)CC1 (stereo not given)
  outcome: inactive

## CN1C2CCC1CC(OC(=O)c1cc(Cl)cc(Cl)c1)C2 (stereo not given)
  outcome: inactive

## OC(Cc1ccccc1)(c1ccccc1)C1CN2CCC1CC2 (stereo not given)
  outcome: inactive

## c1ccc(C(OCCN2CCNCC2)c2ccccc2)cc1
  outcome: inactive

## COc1ccc(CCNCc2ccc(SC)cc2)cc1
  outcome: inactive

## CC(NC1CCCCC1)C(O)C12CC3CC(CC(C3)C1)C2 (stereo not given)
  outcome: inactive

## COc1ccc(CCC(C)NCCc2ccccc2)cc1 (stereo not given)
  outcome: inactive

## CNCC(O)c1cccc(OC(=O)c2ccccc2C)c1 (stereo not given)
  outcome: inactive

## Cc1ccc(-c2nc(N(C)C3CCN(C)CC3)c3ccccc3n2)cc1
  outcome: inactive

Source: PubChem BioAssay AID837 (The Scripps Research Institute Molecular Screening Center, 2007)
